About 83,000 compounds went through this panel and 20% of them were active in at least one assay; those are over-represented in the sample as a whole.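 A percent growth of 40 corresponds to 60% growth inhibition; 0 means no net growth; -100 means all cells died. Active threshold: below 10.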 Values without a mark were called inactive. The source made the active and inactive calls.
system: MDA-MB-231 breast; test: NCI-60 one-dose screen, 48 h (100 = growth as untreated, 0 = no growth, -100 = all killed); settings: 10 µM

Compound | growth
COCCCC/C(=N\OCCN)c1ccc(C(F)(F)F)cc1 | 74%
Cc1ccccc1N=C(c1ccccc1)C1C(=O)c2ccccc2C1=O | 98.7%
O=C(O)C(c1ccccc1)C(O)c1ccccc1 (configuration not stated) | 102%
CC(C)(C)c1cc(O)c(C(C)(C)C)cc1O | 88.9%
O=C(CCNNC(=O)c1ccncc1)NCc1ccccc1 | 60.9%
CCCNc1ccc(C2=NCCCN2)cc1 | 98.7%
O=[N+]([O-])c1ccc(O)c(S(=O)(=O)O)c1 | 88.7%
O=C(O)c1cccc([N+](=O)[O-])c1O | 103%
C/C=C/CC(C)C(O)C1C(=O)NC(CC)C(=O)N(C)CC(=O)N(C)C(CC(C)C)C(=O)NC(C(C)C)C(=O)N(C)C(CC(C)C)C(=O)NC(C)C(=O)NC(C)C(=O)N(C)C(CC(C)C)C(=O)N(C)C(CC(C)C)C(=O)N(C)C(C(C)C)C(=O)N1C (configuration not stated) | -6.48% (active)
O=[N+]([O-])c1ccc(N=Nc2ccccc2)cc1 | 88.9%
O=C(CC(=O)c1ccccc1O)c1ccccc1 | 91.1%
CCn1c(=O)n(C)c2c(=O)n(C)c(=O)n(C)c21 | 110%
CCCCCCCCCCCCCCCCC1CC(=O)OC1=O (configuration not stated) | 98.3%
O=C1c2ccccc2C(=O)N1OCc1ccccc1 | 104%
C[C@@H](c1ccccc1)[C@@H](C(=O)O)c1ccccc1 | 110%
CC(=O)C1CCCCC1 | 102%
Nc1ccc(CC(=O)O)c(N)c1 | 103%
